DUX4 txn inh: DUX4-mediated transcription inhibition; 293T-iDUX4 ZSCAN4-Gaussia luciferase reporter, 24 h; stronger effect = lower value; activity change, negative = inhibition, % (concentration not given with the values); actives 0.8% (n = 37,000); AID 1224904;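 active = mean inhibition of at least 10% in the main channel, exceeding the control channel by a set limit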;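 also: 0% = median of neutral control wells and -100% = median of positive control wells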
Numbers without * were called inactive; ! = a repeat was not active. The sample as a whole holds a higher share of hits than the screen did.

SMILES	DUX4 txn inh
C/C=C/c1cnc2c(c1)C(=O)N([C@@H](C)CO)C[C@@H](C)[C@H](CN(C)CC1CCOCC1)O2	-2.6
COCC#Cc1ccc([C@H]2[C@@H](CO)N3CCCCN(C(=O)Nc4cc(F)ccc4F)C[C@H]23)cc1	-23.2*
C[C@@H]1CN([C@@H](C)CO)C(=O)c2ccccc2-c2ccccc2CO[C@@H]1CN(C)Cc1cccc(F)c1	12.1
C[C@@H]1CN([C@@H](C)CO)C(=O)c2ccccc2-c2ccccc2CO[C@@H]1CN(C)Cc1ccc(-c2ccccc2)cc1	-29.3*
COc1ccccc1CN1[C@@H](CO)[C@@H](c2ccccc2)C12CN(C(C)=O)C2	3.4
O=C(Nc1ccccc1F)N1CCCCN2[C@@H](CO)[C@H](c3ccc(C#Cc4cccnc4)cc3)[C@@H]2C1	4.7
CCC(=O)N1CC2(C1)[C@H](c1ccccc1)[C@@H](CO)N2Cc1ccccc1F	3.2
Cc1cccc(-c2ccc([C@H]3[C@@H](CO)N4CCCCN(CCC(F)(F)F)C[C@H]34)cc2)c1	-39.3*
CN1C(=O)c2cc(NC(=O)Cc3cccs3)ccc2OC[C@@H]2O[C@H](CC(=O)N[C@@H]3CCN(Cc4ccccc4)C3)CC[C@H]21	1.4
Cc1cccc(S(=O)(=O)N2C[C@@H]3N[C@H](C2)C3c2ccc(-c3cncnc3)cc2)c1 (some centres undefined)	-4.1
C[C@H](CO)N1C[C@H](C)[C@@H](CN(C)Cc2cccc(C(F)(F)F)c2)OCc2ccccc2-c2ccccc2C1=O	-42.4*
C[C@@H]1CN([C@@H](C)CO)C(=O)c2c(c3ccccc3n2C)-c2ccccc2CO[C@@H]1CN(C)S(=O)(=O)c1cn(C)cn1	26.8
CN(C)CC(=O)N1CC2(C1)[C@H](c1ccccc1)[C@H](CO)N2Cc1ccccc1F	-4.4
CC=Cc1ccc2n(c1=O)C[C@@H]1[C@@H](CO)[C@H](C(=O)NCC)[C@H]2N1C(=O)Nc1cc(F)ccc1F (mixture of isomers)	0.5
CCCC#Cc1cnc2c(c1)C(=O)N([C@@H](C)CO)C[C@H](C)[C@@H](CN(C)S(=O)(=O)c1cccc(OC)c1)O2	-0.8
C/C=C/c1ccc(C2[C@H]3CNC[C@@H]2N3S(=O)(=O)c2ccccc2C)cc1 (some centres undefined)	12.7
Cc1ccccc1S(=O)(=O)N1C[C@@H]2N[C@H](C1)C2c1ccc(-c2ccc(C#N)cc2)cc1 (some centres undefined)	-68.8*!
C[C@@H]1CN([C@@H](C)CO)C(=O)c2ccccc2-c2ccccc2CO[C@H]1CN(C)Cc1cccc(C(=O)O)c1	2.3
O=C1N[C@@H](Cc2ccccc2)COCc2cn(nn2)CC[C@@H]1Cc1ccc(-c2ccccc2)cc1	-0.5
CC=Cc1ccc2n(c1=O)C[C@H]1[C@H](CO)[C@@H](C(=O)NCCC)[C@@H]2N1S(=O)(=O)c1cn(C)cn1 (mixture of isomers)	1.4
Cc1ccc(S(=O)(=O)N2C[C@@H]3N[C@H](C2)C3c2ccc(-c3cccc(C#N)c3)cc2)cc1 (some centres undefined)	-43.2*!
C[C@H](O)C#Cc1ccc([C@@H]2[C@H](CO)N3CCCCN(S(=O)(=O)c4ccccc4)C[C@@H]23)cc1	0.5
CC(C)NC(=O)N1CC(=O)N2[C@H](CO)[C@@H](c3ccc(C#CCN(C)C)cc3)[C@@H]2C1	9.9
C[C@H]1CN([C@@H](C)CO)C(=O)c2ccccc2-c2ccccc2CO[C@@H]1CN(C)Cc1cccc(F)c1	-3.4
N#Cc1cccc(-c2ccc(C3[C@H]4CNC[C@@H]3N4Cc3cccc(-c4ccncc4)c3)cc2)c1 (some centres undefined)	-4.5
SMILES	DUX4 txn inh
CC=Cc1ccc2n(c1=O)C[C@@H]1[C@@H](CO)[C@H](C(=O)Nc3ccccc3)N(CC)[C@H]21 (mixture of isomers)	0.3
CC(=O)NC[C@H]1[C@H](c2ccc(C3=CCCC3)cc2)[C@@H](CO)N1Cc1cccnc1	-0.7
CC(C)(O)C#Cc1ccc([C@H]2[C@@H](CO)N3CCCCN(C(=O)c4ccc(F)cc4)C[C@H]23)cc1	-4.8
COc1ccc2c3c([nH]c2c1)[C@H](CO)N(Cc1ccccc1F)CC31CN(C)C1	-6.0
CCCNC(=O)N[C@@H]1CC[C@@H](CC(=O)N2CCN(C)CC2)O[C@@H]1CO	-0.2
C[C@@H]1CN([C@@H](C)CO)C(=O)c2c(c3ccccc3n2C)-c2ccccc2CO[C@@H]1CN(C)S(=O)(=O)c1ccc(C#N)cc1	3.2
CC(=O)N1CC[C@@H]2[C@@H](CO)Nc3ccc(-c4cccc(F)c4)cc3[C@@H]21	12.9
CN1C(=O)c2cc(NC(=O)c3cscn3)ccc2OC[C@H]2O[C@H](CC(=O)NCC3CC3)CC[C@H]21	-0.2
Cc1noc(C)c1NC(=O)N(C)C[C@H]1Oc2c(NC(=O)c3cnccn3)cccc2C(=O)N([C@H](C)CO)C[C@@H]1C	-0.9
COCC#Cc1ccc([C@@H]2[C@@H](CO)N3CCCCN(C(=O)Nc4cc(F)ccc4F)C[C@@H]23)cc1	-1.1
C[C@@H]1CN([C@H](C)CO)C(=O)c2c(c3ccccc3n2C)-c2ccccc2CO[C@H]1CN(C)Cc1cccc(F)c1	-34.6*
COc1ccc2c3c([nH]c2c1)[C@@H](CO)N(Cc1ccccc1F)CC31CN(C(=O)C2CCOCC2)C1	-5.0
O=C(C1CC1)N1CCCCN2[C@H](CO)[C@H](c3ccc(C#CC4CCCC4)cc3)[C@H]2C1	-0.6
CN1C[C@H]2[C@@H](c3ccccc31)[C@H](CO)N2C(=O)Nc1cccc(F)c1	1.9
COc1ccc2c3c([nH]c2c1)[C@H](CO)N(Cc1cc(F)ccc1F)CC31CN(C(=O)C2CCC2)C1	-73.8*
CCC(=O)N1CC2(C1)[C@H](c1ccc(-c3cccc(F)c3)cc1)[C@H](CO)N2CC1CC1	-8.3
Cc1cccc(S(=O)(=O)N2CC[C@@H]3[C@H](CO)Nc4ccc(C#Cc5cccc(F)c5)cc4[C@@H]32)c1	-0.6
C[C@@H]1CN([C@@H](C)CO)C(=O)Cc2cc(NS(=O)(=O)c3cn(C)cn3)ccc2O[C@H]1CN(C)C(=O)NC1CCCCC1	1.2
C[C@@H]1CN([C@H](C)CO)C(=O)c2cccc(N(C)C)c2O[C@@H]1CN(C)S(=O)(=O)c1cn(C)cn1	-2.3
C[C@@H]1CN([C@@H](C)CO)C(=O)c2c(c3ccccc3n2C)-c2ccccc2CO[C@@H]1CN(C)S(=O)(=O)c1cccc(C#N)c1	-24.5*
C[C@@H]1CN([C@H](C)CO)C(=O)CCCn2cc(nn2)CO[C@H]1CN(C)Cc1ccc(C(=O)O)cc1	-1.9
CCNC(=O)C[C@@H]1CC[C@H]2[C@@H](COc3ccc(NC(C)=O)cc3C(=O)N2C)O1	1.9
CC=Cc1ccc2n(c1=O)C[C@H]1[C@H](CO)[C@@H](C(=O)NCc3ccccc3)N(CC)[C@@H]21 (mixture of isomers)	1.3
O=C(C1CC1)N1CCCCN2[C@H](C1)[C@@H](c1ccc(C#CC3CCCC3)cc1)[C@@H]2CO	-24.5*

Screening data deposited in PubChem BioAssay by Broad Institute.
